Consider 32 compounds from PubChem BioAssay (NCATS).

Structures are written as SMILES. Unmarked numbers belong to inactive results. Results filed as inconclusive are left out. The list shows a part of the results. Active and inactive are the calls of the source. The call rests on the fitted dose curve; in most records, active means well fitted curve in the direction sought with a large enough effect; inconclusive means small, poorly fitted or top-dose-only effect, or another doubt; inactive means no such curve, though single readings can be large; an effect the other way counts as inactive or inconclusive.

Test [1] has as its target Rap guanine nucleotide exchange factor 3 (Homo sapiens) (UniProt O95398). Description: Confirmatory qHTS for agonist of cAMP-regulated guanine nucleotide exchange factor 3 (EPAC1) (AID 1645881). Further: nearly all actives have a fitted effect of over 75% in size. Further: potency means the concentration at half of the fitted maximal effect.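 On activation: EPAC1 catalysed release of BODIPY-GDP from Rap1B seen as fluorescence loss; 100% = effect of cAMP agonist control.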 For orientation: qHTS replaces the single test concentration by a dilution series.
Test [2] addresses Rap guanine nucleotide exchange factor 4 (Homo sapiens) (UniProt Q8WZA2). Description: Confirmatory qHTS for agonist of cAMP-regulated guanine nucleotide exchange factor 4 (EPAC2) (AID 1645884).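 Further: nucleotide exchange releases bodipy-GDP from Rap1 and this lowers its fluorescence; nearly all actives have a fitted effect of over 65% in size.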 Further: potency means the concentration at half of the fitted maximal effect. On activation: on the % scale 0 is the no-effect control and ±100 the full control effect.
For test [3], the target named is Rap guanine nucleotide exchange factor 3 (Homo sapiens) (UniProt O95398). Briefly: Counterscreen qHTS for agonist of cAMP-regulated guanine nucleotide exchange factor 3 (EPAC1) (AID 1645889). Further: nearly all actives have a fitted effect of over 40% in size. Further: potency means the concentration at half of the fitted maximal effect. On activation: % of control where 0% means no effect. The gist of the method: (§1)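 Rap1B–BODIPY-GDP (250 nM) with 50 uM GDP; compounds pin-transferred to 9.74 nM–152 uM final (activator) or from 7.32 nM upwards (inhibitor). Fluorescence Ex/Em 480/540 nm read at 5 and 30 min, then after adding cAMP or buffer, at room temperature.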
Rap guanine nucleotide exchange factor 3 (Homo sapiens), sequence (O95398 whole entry, looked up): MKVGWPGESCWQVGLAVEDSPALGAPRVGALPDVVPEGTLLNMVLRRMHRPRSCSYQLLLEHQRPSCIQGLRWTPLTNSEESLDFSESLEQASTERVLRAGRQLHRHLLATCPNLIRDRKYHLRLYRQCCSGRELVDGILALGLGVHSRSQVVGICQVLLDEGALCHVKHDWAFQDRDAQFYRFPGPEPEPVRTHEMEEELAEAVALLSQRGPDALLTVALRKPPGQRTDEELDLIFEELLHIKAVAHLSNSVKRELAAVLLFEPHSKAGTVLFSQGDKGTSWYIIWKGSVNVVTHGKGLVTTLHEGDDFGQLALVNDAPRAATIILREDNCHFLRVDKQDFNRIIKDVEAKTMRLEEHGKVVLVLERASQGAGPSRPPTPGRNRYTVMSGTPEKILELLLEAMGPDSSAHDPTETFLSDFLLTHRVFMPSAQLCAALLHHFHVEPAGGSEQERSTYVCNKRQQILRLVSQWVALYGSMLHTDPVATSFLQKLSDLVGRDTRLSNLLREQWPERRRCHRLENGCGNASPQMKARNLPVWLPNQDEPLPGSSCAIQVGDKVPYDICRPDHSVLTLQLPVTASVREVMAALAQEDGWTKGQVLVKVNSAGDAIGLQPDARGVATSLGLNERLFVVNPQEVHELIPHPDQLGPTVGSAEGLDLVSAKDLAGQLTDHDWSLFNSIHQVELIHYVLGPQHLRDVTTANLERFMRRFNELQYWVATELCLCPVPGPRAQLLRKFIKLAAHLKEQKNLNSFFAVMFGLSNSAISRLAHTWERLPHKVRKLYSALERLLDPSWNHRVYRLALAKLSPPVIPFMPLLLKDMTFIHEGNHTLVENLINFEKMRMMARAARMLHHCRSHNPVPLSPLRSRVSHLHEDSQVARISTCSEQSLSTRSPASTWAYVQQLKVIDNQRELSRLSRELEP
A general note: Counterscreens check selectivity or assay interference.

The target of test [4] is Flap endonuclease 1 (Homo sapiens) (UniProt P39748). Description: qHTS Assay for the Inhibitors of FEN1: Confirmatory Assay for Cherry-picked Compounds (AID 720498). Further: potency means the concentration at half of the fitted maximal effect; nearly all actives have a fitted effect of over 60% in size. Conditions: FEN1 flap cleavage, TAMRA/BHQ2 fluorogenic DNA substrate. The essentials: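 FEN1 at 10 nM was preincubated with compound for 15 min at room temperature, then 50 nM (final) double-flap DNA substrate was added. TAMRA fluorescence released from the BHQ-2-quenched flap was read at 0 and 15 min (ex 525/em 598 nm).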
Flap endonuclease 1 (Homo sapiens), sequence (P39748 whole entry, looked up): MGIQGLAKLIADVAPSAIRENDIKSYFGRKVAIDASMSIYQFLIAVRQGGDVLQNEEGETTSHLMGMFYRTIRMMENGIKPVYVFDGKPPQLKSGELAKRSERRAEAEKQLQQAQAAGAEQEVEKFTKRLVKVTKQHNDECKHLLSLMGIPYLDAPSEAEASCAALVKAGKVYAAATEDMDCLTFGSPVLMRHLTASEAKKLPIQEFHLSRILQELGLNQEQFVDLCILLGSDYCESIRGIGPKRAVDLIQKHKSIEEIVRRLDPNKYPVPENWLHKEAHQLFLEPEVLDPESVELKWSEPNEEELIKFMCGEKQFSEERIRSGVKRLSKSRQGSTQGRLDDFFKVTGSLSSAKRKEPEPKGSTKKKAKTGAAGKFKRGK

For test [5], the target named is Rap guanine nucleotide exchange factor 4 (Homo sapiens) (UniProt Q8WZA2). Briefly: Confirmatory qHTS for antagonist of cAMP-regulated guanine nucleotide exchange factor 4 (EPAC2) (AID 1645885). Further: nearly all actives have a fitted effect of over 25% in size. Further: potency means the concentration at half of the fitted maximal effect. On activity change, negative = inhibition: on the % scale 0 is the no-effect control and ±100 the full control effect.
Rap guanine nucleotide exchange factor 4 (Homo sapiens), sequence (Q8WZA2 whole entry, looked up): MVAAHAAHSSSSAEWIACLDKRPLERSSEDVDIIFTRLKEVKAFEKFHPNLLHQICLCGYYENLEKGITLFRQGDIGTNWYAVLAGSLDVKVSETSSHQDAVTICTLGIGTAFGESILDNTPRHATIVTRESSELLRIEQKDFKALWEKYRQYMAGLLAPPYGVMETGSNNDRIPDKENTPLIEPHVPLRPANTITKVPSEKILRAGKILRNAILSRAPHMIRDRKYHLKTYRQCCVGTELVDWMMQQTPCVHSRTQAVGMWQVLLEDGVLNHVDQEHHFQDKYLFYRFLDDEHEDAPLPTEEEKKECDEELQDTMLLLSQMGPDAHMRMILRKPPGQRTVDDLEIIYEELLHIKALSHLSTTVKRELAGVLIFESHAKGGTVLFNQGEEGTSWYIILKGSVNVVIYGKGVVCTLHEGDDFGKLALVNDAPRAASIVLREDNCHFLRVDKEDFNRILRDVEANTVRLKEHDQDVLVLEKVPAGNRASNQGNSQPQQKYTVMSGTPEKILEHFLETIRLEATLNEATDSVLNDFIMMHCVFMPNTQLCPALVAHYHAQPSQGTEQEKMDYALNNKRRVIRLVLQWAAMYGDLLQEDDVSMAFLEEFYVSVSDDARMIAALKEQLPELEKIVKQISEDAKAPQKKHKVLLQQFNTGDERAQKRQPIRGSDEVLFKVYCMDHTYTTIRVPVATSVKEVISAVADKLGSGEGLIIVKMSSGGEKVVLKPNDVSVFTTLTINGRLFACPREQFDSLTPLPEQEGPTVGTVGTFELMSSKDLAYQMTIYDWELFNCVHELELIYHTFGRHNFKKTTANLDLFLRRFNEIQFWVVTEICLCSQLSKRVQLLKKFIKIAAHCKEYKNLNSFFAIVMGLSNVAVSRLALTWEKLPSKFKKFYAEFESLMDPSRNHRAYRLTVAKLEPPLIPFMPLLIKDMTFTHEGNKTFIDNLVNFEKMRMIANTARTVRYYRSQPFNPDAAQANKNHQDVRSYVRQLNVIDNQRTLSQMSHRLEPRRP
Test [6] has as its target Rap guanine nucleotide exchange factor 3 (Homo sapiens) (UniProt O95398). Description: Counterscreen qHTS for antagonist of cAMP-regulated guanine nucleotide exchange factor 3 (EPAC1) (AID 1645888).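 Further: fluorescence loss as bound BODIPY-GDP is released from Rap1B; % of control where 0% means no effect.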 The essentials:
as §1

Test [7] has as its target Tumor susceptibility gene 101 protein (Homo sapiens) (UniProt Q99816). Briefly: qHTS Assay for Iinhibitors of HIV-1 Budding by Blocking the Interaction of PTAP/TSG101: Hit Validation (AID 651600). Further: potency means the concentration at half of the fitted maximal effect; nearly all actives have a fitted effect of over 70% in size. The essentials:
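Fluorescence polarization binding assay: Tsg101 binding domain (10 uM final) pre-dispensed with compounds, then FITC-labeled PTAP-motif peptide (50 nM final) added; 20 min at r.t. in HEPES pH 7.5 buffer with NaCl, Tween 20, EDTA, TCEP.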

Test [8] addresses DNA dC->dU-editing enzyme APOBEC-3G (Homo sapiens) (UniProt Q9HC16). Briefly: qHTS for inhibitors of Vif-A3G interactions: Validation (AID 588379). Further: 0% is about no effect. The essentials: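 HeLa cells stably expressing Vif and A3G-eYFP, 700 cells/well, incubated overnight at 37 deg C, then exposed to compound overnight at 37 deg C. Inhibition of Vif-mediated degradation read as increased yellow fluorescence (Ex 488/Em 500-530) by laser-scanning cytometry.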

Tumor susceptibility gene 101 protein (Homo sapiens), sequence (Q99816 whole entry, looked up, the tested form may be a part): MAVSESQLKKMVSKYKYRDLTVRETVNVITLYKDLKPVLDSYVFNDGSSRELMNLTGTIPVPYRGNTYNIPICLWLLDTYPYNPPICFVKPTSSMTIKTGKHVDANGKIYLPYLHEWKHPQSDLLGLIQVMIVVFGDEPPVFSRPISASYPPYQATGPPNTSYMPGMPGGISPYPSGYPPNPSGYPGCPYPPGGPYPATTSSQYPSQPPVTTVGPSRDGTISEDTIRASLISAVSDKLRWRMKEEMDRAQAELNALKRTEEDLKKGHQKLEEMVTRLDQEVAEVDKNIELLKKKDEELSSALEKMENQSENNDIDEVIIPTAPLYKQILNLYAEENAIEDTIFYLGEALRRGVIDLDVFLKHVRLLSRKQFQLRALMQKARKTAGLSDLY
DNA dC->dU-editing enzyme APOBEC-3G (Homo sapiens), sequence (Q9HC16 whole entry, looked up): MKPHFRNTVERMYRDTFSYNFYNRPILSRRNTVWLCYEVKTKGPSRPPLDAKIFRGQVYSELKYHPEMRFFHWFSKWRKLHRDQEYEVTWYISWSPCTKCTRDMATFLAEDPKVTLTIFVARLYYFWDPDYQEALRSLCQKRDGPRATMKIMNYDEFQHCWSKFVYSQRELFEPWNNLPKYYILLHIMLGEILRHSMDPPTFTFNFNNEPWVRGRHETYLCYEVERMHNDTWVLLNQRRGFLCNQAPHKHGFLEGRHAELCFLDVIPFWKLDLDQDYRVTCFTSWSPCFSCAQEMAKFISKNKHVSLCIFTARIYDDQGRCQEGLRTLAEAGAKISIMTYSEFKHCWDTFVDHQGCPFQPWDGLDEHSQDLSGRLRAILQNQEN

In the case of `COc1ccc(C(=O)c2ccccc2Cl)cc1OC`, the Potency entry in test [1], in test [2] and in test [3] was “inactive” throughout.

As to `CCN1/C(=C\c2ccc3ccccc3[n+]2CC)Sc2cc(C)ccc21`, in test [4], the Potency is 21.3 µM (active). In addition, the Potency entry in test [1] and in test [2] was “inactive” throughout.

On to `CCCCOc1ccc(C(=O)N/N=C/c2cn[nH]c2-c2ccc(OC)c(OC)c2)cc1`, for which the Potency result in test [1], in test [2] and in test [3] was “inactive” each time.

In the case of `CCOc1cc2c(cc1/C=C/c1noc(C)c1[N+](=O)[O-])OC(C)C2` (centres undefined), the Potency entry in test [1] and in test [5] was “inactive” in each case. The activity change, negative = inhibition in test [6] is -13.8% [at 30.8 µM].

With `O=C(Cn1c(=O)c2ccccc2n(CC(=O)Nc2ccc(Cl)cc2)c1=O)NCCc1ccccc1`, the Potency entry in test [1], in test [5] and in test [6] was “inactive” in each case.

With `Cc1nn(C)cc1N1C(=O)c2cccc3c(N)ccc(c23)C1=O`, the Potency is 6.51 µM (active) in test [7], 112 µM (active) in test [1] and 100 µM (active) in test [2].

In the case of `CC(NC(=O)COC(=O)C1CCN(c2ccc(C(F)(F)F)cn2)CC1)c1ccc(Br)cc1` (centres undefined), the Potency result in test [1], in test [2] and in test [3] was “inactive” in each case.

Take `CCN1CCN(S(=O)(=O)c2ccc(Cl)c(C(=O)N(C)Cc3cccc(Cl)c3Cl)c2)CC1`: the Potency result in test [1], in test [2] and in test [3] was “inactive” each time.

As to `CCOC(=O)c1c(NC(=O)C2C3C=CC(C3)C2C(=O)O)sc2c1CCC(CC)C2` (centres undefined), the Potency result in test [1], in test [2] and in test [3] was “inactive” in each case.

On to `Cc1ccc(C)c(CN2C(=O)C(O)(c3c[nH]c4ccccc34)c3ccccc32)c1` (centres undefined), for which the Potency result in test [1] was “inactive”. For the same compound, in test [5], the outcome is “inactive [at 12.7 µM]”.

With `CC1COc2ccccc2N1S(=O)(=O)c1ccc(Cl)cc1` (centres undefined), the Potency result in test [1], in test [2] and in test [3] was “inactive” each time.

For `O=C1CN(C(=O)c2c(F)cccc2Cl)C(c2ccc(F)cc2)c2cc(Br)ccc2N1` (centres undefined), the Potency result in test [1] and in test [5] was “inactive” throughout.

`Cc1cc[n+](-c2[nH]c(=O)sc2/C=N/N=C(\[O-])c2ccccc2)cc1`: the Potency result in test [1] and in test [5] was “inactive” in each case.

`COc1ccc(CNc2ncnc3onc(-c4ccc(F)cc4)c23)cc1`: the Potency result in test [1], in test [5] and in test [6] was “inactive” throughout.

Take `COC1/C=C/OC2(C)Oc3c(C)c(O)c4c(O)c(c(/C=N/N5CCN(C)CC5)c(O)c4c3C2=O)NC(=O)/C(C)=C/C=C/C(C)C(O)C(C)C(O)C(C)C(OC(C)=O)C1C` (centres undefined): in test [8], the compound was classed as inactive. Besides, the Potency entry in test [1] and in test [2] was “inactive” throughout.

As to `O=c1c2ccccc2c(C=Nc2ccc(O)cc2)c(O)n1-c1nccs1`, the Potency entry in test [1] and in test [5] was “inactive” each time.

In the case of `Cc1ccc(S(=O)(=O)c2nc(-c3ccco3)oc2SC(C)C)cc1`, the Potency result in test [1] is “inactive”. Moreover, the activation is 4.44% [at 17.1 µM, percent relative to cAMP agonist control] in test [2] and 16.5% [at 30.8 µM] in test [3].

As for `O=C(c1ccccc1Cc1ccccc1)N1CCN(S(=O)(=O)c2ccccc2Br)CC1`, the Potency result in test [1], in test [5] and in test [6] was “inactive” throughout.

Regarding `COc1ccc(Cl)cc1NC(=O)COC(=O)c1cc(NS(=O)(=O)c2cccs2)ccc1O`, the Potency result in test [1], in test [5] and in test [6] was “inactive” throughout.

With `COc1ccccc1CN(C)C(=O)C(c1ccccc1)c1ccccc1`, the Potency entry in test [1], in test [5] and in test [6] was “inactive” each time.

For `Cc1ccc2c(c1)N(Cc1cccc(Cl)c1)C(=O)c1cccnc1O2`, the Potency result in test [1] and in test [6] was “inactive” throughout. The Potency in test [5] was 47.8 µM (active).

For the compound `Cc1ccc(C)c(Oc2nc3c(c(=O)n(C)c(=O)n3C)n2Cc2ccccc2)c1`, the Potency entry in test [1], in test [5] and in test [6] was “inactive” in each case.

For the compound `Cc1cc(C)c2nc(C(F)(F)F)nc(N3CC(C)OC(C)C3)c2c1` (centres undefined), the Potency entry in test [1], in test [2] and in test [3] was “inactive” throughout.

With `CCCCN(CCCC)c1ccc(/C=C/c2ccnc3ccccc23)cc1`, the Potency entry in test [1] and in test [5] was “inactive” in each case.

Consider `COc1ccc2c(c1)Cc1sc(NC(=O)c3ccccc3Br)nc1-2`, for which the Potency result in test [1] and in test [6] was “inactive” throughout. Further, the outcome in test [5] is “inactive [at 12.7 µM]”.

`Cc1ccc2c(c1)-c1c(cnn1CC(=O)N1CCN(c3cccc(C(F)(F)F)c3)CC1)CO2`: the Potency result in test [1] and in test [6] was “inactive” in each case. In addition, the outcome in test [5] was “inactive [at 12.7 µM]”.

As for `Cc1ccc(-c2nc3ccc(C)cn3c2Cc2cccc(F)c2)cc1`, the Potency entry in test [1], in test [5] and in test [6] was “inactive” in each case.

In the case of `O=C(CSc1nc2ccccc2o1)N/N=C/c1ccc(O)c(O)c1`, the Potency result in test [1], in test [5] and in test [6] was “inactive” throughout.

With `CN(C)c1ccc(/C=C2\C(=N)N3N=C(CC(=O)N4CCCCC4)SC3=NC2=O)cc1`, the Potency result in test [1], in test [5], in test [6] and in test [3] was “inactive” each time.

`O=C(O)c1ccc(NS(=O)(=O)c2ccc3c(c2)C2C=CCC2C(c2ccccc2F)N3)cc1` (centres undefined): the Potency entry in test [1] and in test [6] was “inactive” in each case. For the same compound, the Potency in test [5] was 75.7 µM (active); in test [3], 44.7 µM (active).

Consider `Cc1cccc2sc(N(Cc3cccnc3)C(=O)c3cccs3)nc12`, for which the Potency result in test [1], in test [5] and in test [6] was “inactive” each time. The Potency in test [3] is 25.1 µM (active).

With `Clc1ccc(OCCn2c(-c3ccco3)nc3ccccc32)cc1`, the Potency result in test [1], in test [5] and in test [6] was “inactive” in each case.
